Laboratory results published in PubChem BioAssay.
Values without a mark were called inactive. Calls of active or inactive are those of the source. Unless noted, no stated cut-off is given here; in the data, active means inhibition above about 36%; inactive means the rest.

Legend:
[1] = test system: transactivating tegument protein VP16 (Human herpesvirus 1); assay: compounds suppressing VP16-driven luciferase signal – cell-based, luminescence, single concentration, counter-screen for SRC2 inhibitor project (AID 652007); settings: cell-based VP16 transactivation luciferase reporter, at 8.9 µM, stronger effect = higher value
[2] = molecular target: Nuclear receptor coactivator 2 (Homo sapiens) (UniProt Q15596); assay: inhibition of GAL4-SRC2 driven luciferase expression – cell-based, luminescence, HEK293, triplicate, confirmation (AID 652008;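 active means mean inhibition above 46.5%, the solvent-only control mean plus 3 SD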;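 further: 0% = DMSO-treated cells and 100% = Gossypol at 36 µM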); settings: HEK293 GAL4-SRC2 luciferase reporter, at 8.9 µM, stronger effect = higher value
Nuclear receptor coactivator 2 (Homo sapiens), sequence (Q15596 whole entry, looked up, the tested form may be a part): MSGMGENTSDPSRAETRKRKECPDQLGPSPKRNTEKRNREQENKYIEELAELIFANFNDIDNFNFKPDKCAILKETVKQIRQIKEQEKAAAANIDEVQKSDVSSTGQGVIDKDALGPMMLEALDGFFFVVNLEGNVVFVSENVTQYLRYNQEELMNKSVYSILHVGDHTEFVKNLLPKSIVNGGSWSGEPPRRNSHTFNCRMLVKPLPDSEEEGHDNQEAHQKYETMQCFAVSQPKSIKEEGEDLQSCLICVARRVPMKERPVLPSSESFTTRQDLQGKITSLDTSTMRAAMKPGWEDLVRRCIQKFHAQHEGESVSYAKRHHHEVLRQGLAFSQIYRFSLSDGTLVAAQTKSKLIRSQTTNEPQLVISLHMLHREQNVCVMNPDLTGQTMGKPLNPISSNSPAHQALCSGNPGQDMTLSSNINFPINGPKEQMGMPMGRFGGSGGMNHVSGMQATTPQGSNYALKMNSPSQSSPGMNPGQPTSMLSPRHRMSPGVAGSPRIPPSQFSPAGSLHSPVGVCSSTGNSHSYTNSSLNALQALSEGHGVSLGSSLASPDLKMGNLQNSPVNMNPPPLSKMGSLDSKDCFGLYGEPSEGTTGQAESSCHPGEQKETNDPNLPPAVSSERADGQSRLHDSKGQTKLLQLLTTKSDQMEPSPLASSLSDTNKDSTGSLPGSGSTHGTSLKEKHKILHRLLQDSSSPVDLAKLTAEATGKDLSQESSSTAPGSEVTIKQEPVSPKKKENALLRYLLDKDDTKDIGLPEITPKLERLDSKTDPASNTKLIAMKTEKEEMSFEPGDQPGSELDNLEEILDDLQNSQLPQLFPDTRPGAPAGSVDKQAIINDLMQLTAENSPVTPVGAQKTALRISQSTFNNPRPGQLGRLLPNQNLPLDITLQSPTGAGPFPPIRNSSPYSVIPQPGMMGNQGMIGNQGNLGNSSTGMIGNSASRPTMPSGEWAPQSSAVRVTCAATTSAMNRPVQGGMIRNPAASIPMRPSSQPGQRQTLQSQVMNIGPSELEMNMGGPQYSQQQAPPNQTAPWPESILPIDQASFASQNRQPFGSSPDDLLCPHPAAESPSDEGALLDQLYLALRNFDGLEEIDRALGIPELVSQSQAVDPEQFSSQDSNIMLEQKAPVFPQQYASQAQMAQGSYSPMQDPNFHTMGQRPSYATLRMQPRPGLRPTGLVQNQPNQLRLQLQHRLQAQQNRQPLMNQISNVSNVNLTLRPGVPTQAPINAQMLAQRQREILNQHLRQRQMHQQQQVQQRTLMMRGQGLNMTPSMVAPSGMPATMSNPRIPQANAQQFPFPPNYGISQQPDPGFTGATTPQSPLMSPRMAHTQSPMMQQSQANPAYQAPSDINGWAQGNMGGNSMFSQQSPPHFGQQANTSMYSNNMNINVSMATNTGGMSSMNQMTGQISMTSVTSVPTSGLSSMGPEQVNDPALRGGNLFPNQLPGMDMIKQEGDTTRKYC

SMILES | inhibition [1] | inhibition [2]
COc1cc(C#Cc2c(-c3cncn3C)n(C)c3ccc(-c4ccc(OC)nc4)cc23)cc(OC)c1 | -13.2% | -23.7%
CCN(CC)c1ccc(/C=N/Nc2nn[nH]n2)cc1 | -13.6% | 43.4%
CCOc1ccc(/C=C/c2c([N+](=O)[O-])c(=O)n(C)c(=O)n2C)cc1 | 7.01% | 2.26%
CCCC(=O)Nc1cccc(NC(=O)c2ccccc2Br)c1 | -0.46% | -17.8%
CCC(C(=O)NCc1ccc(F)cc1)n1nc(C)n2c(cc3occc32)c1=O (configuration not stated) | -13.4% | -6.88%
O=C(Nc1nc2cc3c(cc2s1)OCCO3)c1ccco1 | 24.9% | 56.3% (active)
CCc1sc(NC(=O)CN2CCOCC2)nc1-c1ccccc1 | -0.48% | -0.93%
CC(C)(CN1CCC(Cc2ccccc2)CC1)NS(=O)(=O)c1ccccc1 | 13.9% | 32.5%
Cc1ccc(NC(=O)CSc2ncnc3ccccc23)cc1S(=O)(=O)N1CCCCC1 | 6.85% | 30%
O=C(Nc1ccc2c(c1)OCCO2)c1ccc(Br)c(S(=O)(=O)N2CCOCC2)c1 | -39.8% | 45.5%
CC(OC(=O)C1CCCCC1)C(=O)Nc1cccc([N+](=O)[O-])c1 (configuration not stated) | -0.78% | 9.77%
CCOc1ccccc1OCCCCOc1ccccc1F | -9.29% | -12.6%
COc1ccc(S(=O)(=O)Nc2cc(Sc3ncn[nH]3)c(O)c3ccccc23)cc1 | 26.7% | 10.1%
Cc1ccc(S(=O)(=O)CC(=O)N(CCCN(C)C)c2nc3ccc(C)cc3s2)cc1 | -1.57% | 15.1%
COc1ccc(NC(=O)CSCC(=O)Nc2ccccc2C(=O)N2CCCCC2)cc1 | -8.77% | -20.5%
COc1ccc(CN=C(Nc2ccccc2)SC2CC(=O)NC2=O)cc1 (configuration not stated) | -5.45% | -13.2%
Cc1ccc(S(=O)(=O)N2CCC(C(=O)Nc3ccc(S(=O)(=O)N4CCOCC4)cc3)CC2)cc1 | 8% | 30.2%
CC(C)(C)c1ccc(Oc2ccc(NC(=O)c3ccco3)cn2)cc1 | 30.6% | 42.2%

SMILES | inhibition [1] | inhibition [2]
O=C(CSCCO)Nc1ccc(C23CC4CC(CC(C4)C2)C3)cc1 | -57.7% | 41.9%
CCn1c(=O)c2c(cnn2C)c2ccccc21 | 25.8% | 50.6% (active)
Cc1ccc(O)c(NC(=O)c2cc([N+](=O)[O-])ccc2Cl)c1 | 8.71% | 44.2%
CC(=O)Nc1cccc(-c2cc(NC(C)=O)c3ncc(-c4ccc(F)cc4)n3c2)c1 | 12% | 2.54%
COc1ccc(-c2csc3ncnc(NCCO)c23)cc1 | 3.39% | 47.1% (active)
Cn1nnnc1Sc1ncnc2scc(-c3ccsc3)c12 | 18.3% | 45%
O=C1/C(=C/c2ccncc2)CCC/C1=C\c1ccncc1 | 89.1% (active) | 98.1% (active)
O=C(N/N=C/c1ccc(O)cc1)c1[nH]c2ccc(Br)cc2c1-c1ccccc1 | -15.2% | -7.94%
Cc1ccc(NC(=O)C2CCN(S(=O)(=O)c3ccc(N4CCCC4=O)cc3)CC2)cc1Cl | 31% | 46.4%
COC(=O)c1c(N)sc(C(=O)NCCc2ccccc2)c1C | -1.83% | 49.4% (active)
Cc1ccc(CS(=O)(=O)c2ncc(Cl)c(C(=O)Nc3ccc(OC(F)F)cc3)n2)cc1 | 76.9% (active) | 28.9%
Cc1ccc(Cn2ccc(=O)c(OCc3c(Cl)cccc3Cl)c2C)cc1 | 11.9% | 13.3%
CCc1ccc(-c2nc(CSCC(=O)NC3CC3)c(C)o2)cc1 | 47.6% (active) | 35.1%
COCc1cc(N2CCN(C(=O)OC(C)(C)C)C[C@H]2C)ccc1N1CCS(=O)(=O)CC1 | 5.52% | 33.9%
CC(=O)Nc1ccc(Nc2cc(C)nc3c(-c4ccccc4)cnn23)cc1 | -21.3% | 35.7%
CC(=O)N(Cc1ccc(F)cc1)C1=C(NCCc2ccccc2)C(=O)c2ccccc2C1=O | 14.1% | 20%
C=C1C(=O)O[C@@H]2C[C@@H](C)[C@@H]3C=CC(=O)[C@@]3(C)[C@@H](OC(C)=O)[C@H]12 | 96% (active) | 91% (active)
CCN(CC)S(=O)(=O)c1ccc(NC(=O)Nc2cccc(C(F)(F)F)c2)cc1 | -13.1% | 14%
